Consider 40 sequences from the supplement of paper PMC6555819.

The subject of this assay is VDR:RXRa (NR concentration 270 nM, RXRa partner concentration 90 nM). Briefly: PBM binding z-score (relative to random genomic background probes); higher = stronger binding; sequences stand for … in GC…GCGATTGACAGCGTAGAATGAAGG
How it is done:
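Protein-binding microarray (Agilent 4x180K custom design, double-stranded 60-nt probes: 5' GC cap, 34-nt variable region, 24-nt constant primer region; full probe sequence given). Purified or IVT nuclear receptor:RXRα heterodimers (3:1 NR:RXRα, mostly 270:90 nM) or homodimers were incubated for 1 h in PBS with 2% milk and no ligand, then detected with Alexa488 antibodies. Fluorescence from o1-orientation probes (~5 replicates averaged) was converted to z-scores against 500 random hg19 background probes. Variable regions are seed direct-repeat (DR0–DR5) sites, all their single-nucleotide variants and half-site ablations.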
On to TTATATAGGTAATACAGGTGAAAGTCGGCATCTA, for which the PBM binding z-score came to 0.727.
CCGACTGGGGCAGAAAGGTCACCATACCATCCGG: the PBM binding z-score worked out at 4.43.
ATCTCTAGGCAAGACTCAGTTCAGTGAAGAACGC displayed a PBM binding z-score of -0.0651.
For CCTAATTGGTCAAGGTCACACACGCTATAGGTAC the value was 4.03; for TCTAGTTGGTCAAAGGTCCCACACTCGAAATGCG, 1.12; for TCATATAGGTAAATGCTGGGTGAAAGTCCGATCT, 0.641.
For CCTCGGAGGACAACAGGAGGTCAGAGCGGCCAGA the value was 2.92; for CCTAGCAGGCCAATCTGGGTCACTCGAGGCTTGA, 0.491.
For CCTAGCAGGCCATGGTCACTCAAGCATTTCGCTT the value was -0.485; for CAAACTGGGTCACCGGAAGGTCAAAGTCCGCATG, 5.93; for CGTCCAAGGTCAGCAGGTCTGTGAAAGCGACGTG, 4.69.
With ATCTCTAGGTAAGACTCAGTTCAGTGATGAACGC, the PBM binding z-score stood at 0.927.
With CCCACTGGGGCAGAAAGGTTACCATACCATCCGG the figure was 0.905; with CCTGCTAGGTCATGGTCACCTAATCTACAGTATG, 2.03.
With GCGACTGGGGCATCACCAGGTTACCATAACTTAA the figure was -0.162.
With TCGACTAGGTTAGTCGGGGCATTCAGCCAACATA the figure was 1.81.
The sequence ATCTCTAGGAAAAGTTCAGTGAAAGATCGATAGA came in with a PBM binding z-score of 1.2.
GCTTACGGGTCAAAGGTTCTAGCATGAATAGAAT registered a PBM binding z-score of 4.42.
Regarding AGAACGAGGGCACGCTGAGTTGATAGCGGAGTAG, the PBM binding z-score was 2.13.
For GGAACGAGGGCAAGTTGATAACAGAGTTTGATGG the value was 0.906.
With CCGAATGGGGCAGAAAGGTTACCATACCATCCGG the figure was 1.33; with AGAACGAGGGCACGCTGAGTTGATAACAGAGTAG, 2.06.
With CCTACTGGACCACGAAAGGTCATTGATTCAGTGA the figure was 4.17; with ATATGTAGGTTAGCTGGGGACATTCAGACTAGGC, 2.39; with ATCGAAAGGTCGAGGTGAGTATCGAGAAAGGGAA, 2.57.
The sequence TCGAGTAGGTTACCAACGGGGCATTCAGCTTTCT yielded a PBM binding z-score of 0.126.
The sequence GATGCTAGGTCAACTGATGGTCAGCTAAAGCTCG showed a PBM binding z-score of 1.69.
For the sequence GCGACTGGGGCATCAGCAGGTTACAATAACTTAA, the PBM binding z-score was -0.29.
For AGAATGAGGTTATACGTAGATCCGGGAAGAAAGT the value was 1.15; for ATAACGAGGGCAATGAGTTGATAGCACGGGTGGC, 4.89.
For ACATACGGGTCAACGAGGTTATAGCACGCGTATA the value was 7.57.
With CCTCGGAGGACAACAGGAGTTCAGAGCTGCCAGA the figure was 1.14.
Take AGAACGAGGCCAATGAGTTGATAGCACGGGTGGC: the PBM binding z-score came out at 3.09.
For TCTTGTAGATCAACAGGTTAAGAAAGCTGGCCAA the value was 0.855; for GCAGACAGCTGAAACGCAGGTAACTCAGGGTGGC, -0.826.
For TTACCAAGATGAAAGGTCGTTGATGCACGCCTTG the value was 1.69; for ATCGAAAGGTCGAGATGAGTATAGAGAAAGGGAA, 2.4.
The sequence GCATATAGGGAATACAAGGTGAAAGTCCGATTGT displayed a PBM binding z-score of 0.0593.
With CGTCAATGTTCAACTAAGGTAACGTAAAGCACGC the figure was 0.565; with GCAGACAGGTGAAACGCAGGTAACCCAGGGTGGC, -0.517.
